Reference: PubChem BioAssay (NCATS)
Several values for one entry are separate records, joined by “and”; a condition that tells them apart may be missing. Identical values can stand only once. Records with an inconclusive call do not appear. Activity calls are given as the source filed them. Unless noted, the call rests on the fitted dose curve; in most records, active means well fitted curve in the direction sought with a large enough effect; inconclusive means small, poorly fitted or top-dose-only effect, or another doubt; inactive means no such curve, though single readings can be large; an effect the other way counts as inactive or inconclusive.

How the values were obtained:
[1] = S16 Schwann cell PMP22 intronic element firefly luciferase assay (AID 624032); further: nearly all actives have a fitted effect of over 30% in size; further: potency means the concentration at half of the fitted maximal effect
Outline: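 Luciferase reporter of PMP22 intronic-element expression in stably transfected S16 rat Schwann cells, read by ONE-Glo luminescence after 24 h compound exposure at 37 C. Activity scaled between DMSO (0%) and positive-control PTC124; concentration-effect curves quality-classified.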

[2] = S16 Schwann cell viability assay (CellTiter-Glo assay) (AID 624031); further: nearly all actives have a fitted effect of over 70% in size; further: potency means the concentration at half of the fitted maximal effect
Outline: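 Concentration-effect curves come from CellTiter-Glo luminescence of S16 rat Schwann cells after 24 h compound exposure. Each reading was normalized to DMSO wells (0%) and wells without cells, and curves were ranked by r2 and response magnitude.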

[3] = target: Glutaminase kidney isoform, mitochondrial (Homo sapiens) (UniProt O94925); assay: qHTS for Inhibitors of Glutaminase (GLS): LOPAC Validation (AID 624146); further: nearly all actives have a fitted effect of over 60% in size; further: potency means the concentration at half of the fitted maximal effect
Outline: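 Two-point fluorescence kinetic (t0, 30 min RT) for hKGA; glutamate detected via glutamate oxidase–HRP–Amplex Red. Substrate: 1 mM L-glutamine solution; buffer 45 mM KH2PO4, pH 8.2.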

[4] = qHTS of Trypanosoma Brucei Inhibitors: LOPAC Validation (AID 624147); further: 0% is about no effect
Outline: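 Assay buffer: 50 mM TEA pH 7.2, 100 mM KCl, 10 mM MgCl2, 0.05% BSA, 0.01% Tween-20. Pyruvate kinase from T. brucei plus substrate met compound, then ADP (130 uM final). Luminescence was read post 45 min RT.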

[5] = target: Glucagon-like peptide 1 receptor (Homo sapiens) (UniProt P43220); assay: qHTS of GLP-1 Receptor Agonists: LOPAC Validation (AID 624148);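 further: luminescence from a luciferase reporter switched on by cAMP; 0% is about no effect; higher luminescence signal means agonism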
Outline: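 Agonism scored as increased luciferase luminescence driven by cAMP in HEK293 clones carrying GLP-1R. Cells settled 12 hours, received compound for 4-6 hr at 37 deg C, 5% CO2, and were read after 12 min detection reagent at RT.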

[6] = qHTS of Nrf2 Activators: LOPAC Validation (AID 624149); further: 0% is about no effect
Outline: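 AREc32 cells carrying an ARE-driven firefly luciferase were grown overnight in OPTI-MEM with 5% FBS, then exposed to compounds for 24 hr at 37 deg C. Luciferase signal was read after 30 min with Steady-Glo at RT.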

[7] = HTS Assay for Allosteric Antagonists of the Human D2 Dopamine Receptor: Hit Validation in HTRF (AID 624455); further: potency means the concentration at half of the fitted maximal effect;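 further: stable D1 dopamine receptor cell line scored for blocking the D1 response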
Outline: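 Hits were examined in an HTRF assay using cells stably expressing the D1 dopamine receptor, scoring inhibition of the D1-mediated response. The preceding primary screen tracked calcium flux after an EC80 dopamine addition in force-coupled, inducible Hek293 Trex D2 cells.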

[8] = qHTS assay for small molecule agonists of the antioxidant response element (ARE) signaling pathway (AID 651741; active means well fitted activation curve with a large enough effect in the signal ratio; the % refers to the signal ratio; further: potency means the concentration at half of the fitted maximal effect; on activation: % of control where 0% means no effect)
Outline: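 Seeding 2,000 ARE-bla HepG2 cells per well preceded a 5 h incubation at 37 C/5% CO2 and a 16 h compound exposure at 37 C. Beta-lactamase reporter activity was then quantified by fluorescence after 2 h with LiveBLAzer B/G FRET substrate.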

[9] = qHTS assay for small molecule activators of the p53 signaling pathway (AID 651743; active means well fitted activation curve with a large enough effect in the signal ratio, not every such curve was filed as active; the % refers to the signal ratio; further: potency means the concentration at half of the fitted maximal effect; on activation: % of control where 0% means no effect); conditions: HCT-116 p53RE-bla, beta-lactamase FRET ratio, 16 h; activation: stronger effect = higher value
Outline: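 Screen for p53 pathway agonists uses stably transfected p53RE-bla HCT-116 cells, 4,000 per well, treated 16 h at 37 C with compounds in DMSO.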

[10] = qHTS assay for small molecule disruptors of the mitochondrial membrane potential - 1 hr assay (AID 651754; calls by dose curve; further: nearly all actives have a fitted effect of over 35% in size; further: potency means the concentration at half of the fitted maximal effect)
Outline: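 HepG2 cells, attached overnight at 37C, were exposed to compound or DMSO vehicle for 1 hr at 37C, 5% CO2, then stained with Mito-MPS dye for 30 min. Red aggregate versus green monomer fluorescence reports membrane potential.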

[11] = qHTS assay for small molecule disruptors of the mitochondrial membrane potential - 5 hr assay (AID 651755; calls by dose curve; further: nearly all actives have a fitted effect of over 40% in size; further: potency means the concentration at half of the fitted maximal effect)
Outline: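 HepG2, 2,000 cells/well, overnight attach; cpd or DMSO 5 hr, 37C/5% CO2; Mito-MPS 30 min 37C; fluor 490/535 + 540/590 nm.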

[12] = target: Tumor necrosis factor (Homo sapiens) (UniProt P01375); assay: qHTS assay to identify small molecules that stimulate Tumor Necrosis Factor-alpha (TNF-alpha) secretion (AID 651757; active means well fitted curve in the direction sought with a large enough effect in the signal ratio; the % refers to the signal ratio; further: 0% is about no effect)
Outline: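 THP-1 cells were exposed to compounds for 17 hrs at 37 C, after which secreted TNF-alpha was measured by homogeneous HTRF (TR-FRET) using cryptate- and XL665-labeled anti-TNF-alpha antibodies, read after 3 hr at room temperature.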

[13] = qHTS assay for small molecule activators of the nuclear factor-kappa B (NF-kB) signaling pathway (AID 651749; active means well fitted activation curve with a large enough effect in the signal ratio; the % refers to the signal ratio; further: % of control where 0% means no effect); conditions: NF-kB-bla ME-180 cells, beta-lactamase FRET ratio, 16 h; stronger effect = higher value
Outline: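 Stably transfected ME-180 line; NF-kB response element upstream of beta-lactamase. Treatment: compound or DMSO, 16 hr. Detection: fluorescent FRET substrate.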

[14] = S16 Schwann cell PMP22 intronic element beta-lactamase assay (AID 624044; calls by dose curve; further: nearly all actives have a fitted effect of over 15% in size; further: potency means the concentration at half of the fitted maximal effect)
Outline: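 Rat S16 Schwann cells with beta-Lac driven by a PMP22 intronic element, compound-treated 24 h at 37 °C. LiveBLAzer FRET B/G read: 460 nm normalized to potassium clavulanate vs DMSO; 535 nm FRET as viability; concentration-effect curves classified.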

[15] = qHTS assay to identify small molecules that stimulate interleukin-8 (IL-8) secretion (AID 651758; active means well fitted activation curve with a large enough effect in the signal ratio; the % refers to the signal ratio; further: 0% is about no effect)
Outline: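 Secreted IL-8 measured by TR-FRET sandwich (cryptate and XL665 antibodies) from THP-1 cells exposed to compound overnight (16 hrs, 37 C).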

[16] = Cytotoxicity counterscreen for NFkB agonists and antagonists (AID 624476);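 further: cells exposed to compound for 48 hours; on the % scale 0 is the no-effect control and ±100 the full control effect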
[17] = qHTS Assay for Identification of Small Molecule Agonists for NFkB Signaling Pathway. (AID 624478); further: 0% is about no effect
Outline: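 NFkB-bla ME-180 cells (beta-lactamase reporter under NFkB response element) were plated overnight, treated with compound plus TNF alpha at 10 pM final (its EC50) for 5 hrs at 37 C, then loaded with LiveBLAzer substrate for 2 hrs.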

[18] = qHTS Assay for Identification of Small Molecule Antagonists for NFkB Signaling Pathway. (AID 624479; calls by dose curve;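 further: pathway stimulated with TNF alpha; on the % scale 0 is the no-effect control and ±100 the full control effect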)
[19] = Cell Proliferation Assay against the HBL1 Cell Line (AID 651646); conditions: HBL1 DLBCL cells; at 46.1 µM (top of the series);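 further: cells exposed to compound for 48 h before reading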
Outline: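 Luminescent ATP read-out (CellTiter-Glo) after 48 h compound exposure of HBL1 cells at 37 °C; percent activity was scaled between DMSO as 100% and 9.2 uM bortezomib (final) as 0%.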

[20] = Cell Proliferation Assay against the TMD8 Cell Line (Caspase readout at 8 hrs) (AID 651713);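 further: 0% = DMSO and 100% = 9.2 µM bortezomib caspase signal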
Outline: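 TMD8 cells (500/well) in phenol red-free RPMI with 5% FBS were treated with compounds for 8 h at 37C, 5% CO2. Caspase-Glo 3/7 luminescence was read after 15 min at room temperature and normalised to DMSO (0%) and 9.2 uM bortezomib (100%).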

Chain of Glucagon-like peptide 1 receptor (Homo sapiens) (P43220 whole entry, looked up): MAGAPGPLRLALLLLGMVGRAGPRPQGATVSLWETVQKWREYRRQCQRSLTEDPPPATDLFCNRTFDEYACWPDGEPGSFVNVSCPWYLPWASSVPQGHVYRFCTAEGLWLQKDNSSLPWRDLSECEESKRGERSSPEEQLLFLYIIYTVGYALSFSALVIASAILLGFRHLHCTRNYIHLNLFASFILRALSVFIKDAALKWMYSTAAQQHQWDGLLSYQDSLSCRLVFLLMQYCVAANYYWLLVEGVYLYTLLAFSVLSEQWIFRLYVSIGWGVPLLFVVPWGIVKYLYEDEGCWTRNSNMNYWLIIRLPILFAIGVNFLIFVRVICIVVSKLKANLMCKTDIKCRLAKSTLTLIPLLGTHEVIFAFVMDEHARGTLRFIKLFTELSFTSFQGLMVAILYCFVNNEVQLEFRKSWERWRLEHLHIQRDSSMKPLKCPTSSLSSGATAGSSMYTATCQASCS
Chain of Glutaminase kidney isoform, mitochondrial (Homo sapiens) (O94925 whole entry, looked up, canonical isoform): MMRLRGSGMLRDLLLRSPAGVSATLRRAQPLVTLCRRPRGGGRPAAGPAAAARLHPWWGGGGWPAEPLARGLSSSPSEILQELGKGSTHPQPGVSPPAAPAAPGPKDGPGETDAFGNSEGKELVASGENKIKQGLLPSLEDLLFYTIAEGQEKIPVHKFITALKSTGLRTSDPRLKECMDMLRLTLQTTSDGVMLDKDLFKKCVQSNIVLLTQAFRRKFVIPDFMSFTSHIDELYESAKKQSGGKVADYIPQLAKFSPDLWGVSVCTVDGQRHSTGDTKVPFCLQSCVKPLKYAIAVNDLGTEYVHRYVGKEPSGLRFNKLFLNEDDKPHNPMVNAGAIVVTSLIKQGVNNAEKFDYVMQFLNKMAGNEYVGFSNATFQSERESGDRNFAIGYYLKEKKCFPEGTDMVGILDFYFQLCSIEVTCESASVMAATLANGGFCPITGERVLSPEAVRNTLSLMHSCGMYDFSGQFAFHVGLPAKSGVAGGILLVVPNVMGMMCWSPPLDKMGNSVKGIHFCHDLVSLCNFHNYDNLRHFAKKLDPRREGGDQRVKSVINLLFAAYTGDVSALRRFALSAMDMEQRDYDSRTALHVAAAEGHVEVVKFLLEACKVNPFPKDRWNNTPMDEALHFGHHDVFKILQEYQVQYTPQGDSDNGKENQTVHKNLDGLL
Chain of Tumor necrosis factor (Homo sapiens) (P01375 whole entry, looked up): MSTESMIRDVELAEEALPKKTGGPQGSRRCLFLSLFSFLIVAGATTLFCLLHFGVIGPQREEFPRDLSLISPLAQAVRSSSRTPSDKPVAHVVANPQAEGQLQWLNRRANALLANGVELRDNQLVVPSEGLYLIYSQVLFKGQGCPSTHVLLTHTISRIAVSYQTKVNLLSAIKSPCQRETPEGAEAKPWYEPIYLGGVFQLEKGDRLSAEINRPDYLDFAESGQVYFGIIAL

O=C(O)c1ccc2[nH]cc(CCCCN3CC=C(c4ccccc4)CC3)c2c1
inactive: Potency [1]

CNCCC(Oc1ccc(C(F)(F)F)cc1)c1ccccc1 (centres undefined)
inactive: Potency [1]

c1ccc(C2CC2)c(OCC2=NCCN2)c1
inactive: Potency [2] | Potency [1] | Potency [3] | outcome [4] | outcome [5] | outcome [6] | Potency [7]

OCCOc1ccccc1
inactive: Potency [1] | Potency [8] | activation [9] -4.8% and -3.64% | Potency [10] | Potency [11] | outcome [12]

CC(CCc1ccccc1)NC(C)C(O)c1ccc(O)cc1 (centres undefined)
inactive: Potency [2] | outcome [4] | outcome [6] | Potency [7]

C=C(C)[C@H]1Cc2c(ccc3c2O[C@@H]2COc4cc(OC)c(OC)cc4[C@@H]2C3=O)O1
active: Potency [3] 11.2 µM
inactive: Potency [2] | outcome [4] | outcome [5] | outcome [6] | Potency [7] | activation [13] 7.78%

CCCSc1ccc2nc(NC(=O)OC)[nH]c2c1
inactive: Potency [1]
active: Potency [14] 1.07 µM

CCCC(C)(COC(N)=O)COC(=O)NC(C)C (centres undefined)
inactive: Potency [2] | Potency [1] | Potency [3] | outcome [4] | outcome [5] | outcome [6] | Potency [7] | Potency [8] | activation [9] 1.85% and -3% | outcome [12] | Potency [15]

CC(COc1ccccc1)N(CCCl)Cc1ccccc1 (centres undefined)
active: Potency [1] 0.114 µM | Potency [8] 48.6 µM and 42.2 µM

Nc1ccncc1
inactive: Potency [2] | Potency [1] | Potency [3] | outcome [4] | outcome [5] | outcome [6] | Potency [7] | Potency [8] | activation [9] 2.37% | activation [13] -0.507%

Cn1c(CCCC(=O)O)nc2cc(N(CCCl)CCCl)ccc21
active: Potency [1] 1.02 µM
inactive: Potency [2] | Potency [16] | outcome [17] | Potency [18] | Potency [20]
108%: viability, percent of control [19]

Oc1cc(Cl)ccc1Oc1ccc(Cl)cc1Cl
active: Potency [8] 54.5 µM
inactive: Potency [2] | Potency [1] | Potency [14] | activation [13] 2.77%

Oc1ccccc1-c1ccccc1
active: Potency [8] 54.5 µM and 398 µM and 30.6 µM
inactive: Potency [2] | Potency [1] | activation [9] -2.94% and -3.63% and -0.39% | outcome [12] | Potency [15]

CC(=O)Oc1ccccc1C(=O)Nc1ncc([N+](=O)[O-])s1
inactive: Potency [1]
active: Potency [8] 18.8 µM | Potency [9] 12.6 µM | Potency [10] 7.5 µM | Potency [11] 6.68 µM

NCC1(CC(=O)O)CCCCC1
inactive: Potency [2] | Potency [1] | Potency [3] | outcome [4] | outcome [5] | outcome [6] | Potency [7]

N[C@@H](Cc1ccc(N(CCCl)CCCl)cc1)C(=O)O
inactive: activation [13] 3.45% and -0.304% | Potency [10] | Potency [11] | outcome [12]
active: Potency [1] 9.07 µM | Potency [8] 54.5 µM and 42.2 µM | Potency [9] 39.8 µM and 25.1 µM

CNCC[C@H](Oc1cccc2ccccc12)c1cccs1
active: Potency [1] 20.3 µM

c1ccc2c(c1)Nc1ccccc1S2
active: Potency [8] 54.5 µM | Potency [10] 42.2 µM | Potency [11] 66.8 µM
inactive: Potency [2] | Potency [1] | Potency [14] | activation [9] 4.3% and -2.32%

OCCN1CCN(CCCN2c3ccccc3Sc3ccc(C(F)(F)F)cc32)CC1
active: Potency [2] 14.4 µM | Potency [14] 22.4 µM

COc1ccc(C(CN(C)C)C2(O)CCCCC2)cc1 (centres undefined)
inactive: Potency [2] | Potency [1] | Potency [3] | outcome [4] | outcome [5] | outcome [6]

CCCN1CCC[C@@H]2Cc3[nH]ncc3C[C@H]21
inactive: Potency [2] | Potency [1] | Potency [3] | outcome [4] | outcome [5] | outcome [6]

Oc1cccc2cccnc12
inactive: Potency [1] | activation [9] -0.845% and 2.31% | outcome [12] | Potency [15]
active: Potency [8] 37.6 µM and 66.8 µM

CC[C@@H](CO)NC(=O)[C@@H]1C=C2c3cccc4[nH]cc(c34)C[C@H]2N(C)C1
active: Potency [7] 0.0052 µM
inactive: Potency [2] | Potency [14] | outcome [4] | outcome [5] | outcome [6]

NN=C(N)N
inactive: Potency [2] | Potency [1] | Potency [3] | outcome [4] | outcome [5] | outcome [6] | Potency [7]

NCC(O)c1ccc(O)cc1 (centres undefined)
active: Potency [1] 16.1 µM
inactive: Potency [2] | Potency [3] | outcome [4] | outcome [5] | outcome [6] | Potency [8] | activation [9] -5.43% | activation [13] -2.66% | outcome [12] | Potency [15]

CCN(CC)CCOC(=O)C(O)(c1ccccc1)c1ccccc1
inactive: Potency [2] | Potency [14]

O=c1[nH]c2ccccc2n1CCCN1CCC(n2c(=O)[nH]c3cc(Cl)ccc32)CC1
inactive: Potency [3] | outcome [4] | outcome [5] | outcome [6] | Potency [7]
active: Potency [1] 36.1 µM

CC(=O)Nc1nnc(S(N)(=O)=O)s1
inactive: Potency [1]

Cc1c(OCC(F)(F)F)ccnc1CS(=O)c1nc2ccccc2[nH]1 (centres undefined)
inactive: Potency [1]
